ANO1 activ: activators or potentiators of mouse TMEM16A chloride channel | HEK293 TMEM16A/YFP-H148Q/I152L, iodide quench fluorescence; active compounds read low | AID 623877 | Q8BHY3 | B-score at 10 µM | 0.3% of 340,000 active;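 active means fluorescence-ratio B-score plate-corrected deviation score at least 3 library SD below zero, with starting fluorescence score within 5 deviations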;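 further: channel opened by trigger with iodide after compound preincubation; score built on the fluorescence ratio of max minus min over baseline; more negative score means more quench and so TMEM16A activation or potentiation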
Target sequence (Q8BHY3 whole entry, looked up): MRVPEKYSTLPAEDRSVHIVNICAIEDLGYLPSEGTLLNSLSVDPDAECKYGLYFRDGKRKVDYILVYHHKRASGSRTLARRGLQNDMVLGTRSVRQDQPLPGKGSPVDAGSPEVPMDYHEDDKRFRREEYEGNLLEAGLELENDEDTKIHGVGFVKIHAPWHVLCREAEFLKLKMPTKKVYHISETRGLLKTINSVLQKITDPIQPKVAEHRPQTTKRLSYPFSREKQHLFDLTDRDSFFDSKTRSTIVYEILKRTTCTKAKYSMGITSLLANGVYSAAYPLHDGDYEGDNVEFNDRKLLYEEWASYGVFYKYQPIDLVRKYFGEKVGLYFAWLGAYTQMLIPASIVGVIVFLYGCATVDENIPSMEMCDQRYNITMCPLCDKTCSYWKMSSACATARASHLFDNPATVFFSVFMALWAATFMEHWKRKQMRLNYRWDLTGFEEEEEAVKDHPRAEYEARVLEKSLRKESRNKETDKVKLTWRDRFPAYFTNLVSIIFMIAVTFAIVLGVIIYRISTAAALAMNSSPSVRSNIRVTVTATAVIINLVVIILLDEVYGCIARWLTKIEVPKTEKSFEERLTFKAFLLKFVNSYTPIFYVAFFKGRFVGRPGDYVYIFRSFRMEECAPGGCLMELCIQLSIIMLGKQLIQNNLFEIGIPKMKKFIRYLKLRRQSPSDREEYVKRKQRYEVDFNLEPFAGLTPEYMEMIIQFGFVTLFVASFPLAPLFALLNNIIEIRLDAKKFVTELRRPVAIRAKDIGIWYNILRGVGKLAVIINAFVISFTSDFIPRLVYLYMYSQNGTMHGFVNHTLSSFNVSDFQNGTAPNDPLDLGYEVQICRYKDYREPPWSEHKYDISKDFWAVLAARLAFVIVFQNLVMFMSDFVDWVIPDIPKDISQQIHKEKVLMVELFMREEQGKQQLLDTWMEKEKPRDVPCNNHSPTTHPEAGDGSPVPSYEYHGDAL
TMEM16A inh: inhibitors of mouse TMEM16A calcium-activated chloride channel. Q8BHY3. HEK293 TMEM16A/YFP iodide influx fluorescence, ionomycin. normalized B-score (activity score, 25-100; higher = stronger inhibition) at 10 µM. 1.2% of 310,000 active;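 active means ratio plate-corrected score three or more library SD toward inhibition, starting fluorescence score within five deviations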;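 further: score derived from kinetic fluorescence span divided by baseline fluorescence per well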
CHT inh: human CHT choline transport inhibition. CHT-expressing cells, membrane potential dye, choline response; active compounds read low. B-score at 10 µM. 0.86% of 310,000 active. AID 488975;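 active means B-score over 3 SD under the library average, and starting fluorescence ratio not unusually high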;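 further: choline stimulus applied at its EC90 after an EC20 pre-addition; B-score computed on integrated fluorescence ratio after choline addition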
CHT PAM: human CHT allosteric activation. Q9GZV3. B-score at 10 µM. AID 488977. 0.49% of 310,000 active. CHT-expressing cells, membrane potential dye, choline EC20; active compounds read high; LV-AA mutant CHT in HEK293 cells;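 active means initial fluorescence not abnormally high and integrated response B-score, plate-corrected, over 3 SD above library mean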
CHT block conf: confirmation of human choline transporter CHT inhibitors; 70% of 2,400 active; CHT-expressing cells, choline membrane potential dye; LV-to-AA substituted CHT, HEK293 cells; shares compounds with CHT inh; CHT activity remaining % of control (active compounds read low), % at 10 µM;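 active means choline transporter activity left, mean of duplicates at 10 µM, below buffer-only control mean minus 3 SD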;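 further: depolarization triggered by choline at its EC90 following an EC20 pre-addition; 0% = hemicholinium-3 full block and 100% = buffer-only control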
HEK293 CHT ctr: activity in parental HEK293 cells lacking CHT. shares compounds with CHT inh. membrane potential dye, choline response; active = decrease or increase beyond buffer ±3SD. membrane potential ratio readout (active if shifted either direction beyond buffer ±3SD; no single direction) at 10 µM. 4% of 2,400 active;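 further: parental cells lack the transporter so any hit is non-specific; ratio is peak minus trough fluorescence over baseline after EC90 choline challenge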
Numbers without * were called inactive; i = inactive; / = not tested or not shown. Most compounds without a hit are left out; they make up all but 2.4% or so of the library.

SMILES | ANO1 activ | TMEM16A inh | CHT inh | CHT PAM | CHT block conf | HEK293 CHT ctr
O=C(Cc1cc(=O)[nH]c(=O)[nH]1)NCc1ccccc1 | i | i | i | i | / | /
c1ccc(-c2csc(N3CCOCC3)n2)cc1 | i | i | i | i | / | /
COc1ccc(/C=N/N(C)C2=NS(=O)(=O)c3ccccc32)cc1 | i | i | i | i | / | /
O=C(NC1CC1)C1=C[C@H](c2ccc(Br)cc2)C[C@H](OCc2ccc(CO)cc2)O1 | i | i | -6.4* | i | 52%* | i
N#Cc1c(NC(=O)CN2C(=O)c3ccccc3C2=O)oc(-c2ccccc2)c1-c1ccccc1 | i | i | i | i | / | /
COc1cc(C(=O)OCC(=O)c2c(N)n(C)c(=O)n(C)c2=O)ccc1OCCC(C)C | i | i | i | i | / | /
O=c1[nH]ncc(N2CCCC2)c1Cl | i | i | -10* | i | 42%* | i
COc1ccccc1C(=O)NNC(=S)NC(=O)c1sc2ccccc2c1Cl | -6.2* | 100* | -6.6* | i | 57%* | i
CCC(C)Nc1nc2c(c(=O)[nH]c(=O)n2C)n1CCC(C)C (stereo not given) | i | i | -8.3* | i | i | i
O=C(Cn1nc(-c2ccccc2)ccc1=O)NCc1ccc(F)cc1 | i | i | -6.3* | i | 49%* | i
O=C(CCc1ccccc1)Nc1ccncc1 | i | i | i | i | / | /
CCOc1ccc(NC(=O)CN(C)C(=O)CCC2CCCCC2)cc1OCC | i | / | / | / | / | /
O=C(CCCC1=NS(=O)(=O)c2ccccc2N1)N1CCN(c2ccc(Cl)cc2)CC1 | i | i | i | i | / | /
COc1cccc(C2CC(c3cccs3)=NN2S(C)(=O)=O)c1 (stereo not given) | i | i | i | i | / | /
CNS(=O)(=O)c1cccc(C(=O)OCC(=O)NC(C)CCc2ccccc2)c1 (stereo not given) | i | i | i | i | / | /
CCOC(=O)c1c(C)[nH]c(C)c1S(=O)(=O)N(C)CC(=O)N(C)Cc1ccccc1 | i | i | i | i | / | /
Cc1csc(SC(C)C(=O)NC2CCCCC2C)n1 (stereo not given) | i | i | i | i | / | /
CN(/N=C/c1ccc([N+](=O)[O-])o1)c1ccccc1 | i | i | -5.7* | i | 50%* | i
Cc1cccc(N(CC(=O)NCc2ccc(F)cc2)C(=O)c2ccco2)c1 | i | i | i | i | / | /
Cc1cc(NC(=O)c2ccc(Cl)cc2)ccc1NC(=O)c1ccccc1Cl | i | i | i | i | / | /
Cc1ccc(S(=O)(=O)NC(=O)COc2cc(C)ccc2C(C)C)cc1 | i | i | -5.9* | i | 50%* | i
CN(C)C(=O)c1ccccc1Sc1ccc(Cl)cc1Cl | i | i | -5* | i | i | i
CCOc1cc2[nH]c(=S)n(C(C)C)c(=O)c2cc1OCC | i | i | -8.8* | i | 52%* | i
N/C(=N\OC(=O)c1ccc(Cl)cc1)c1[nH]ncc1Br | i | i | i | i | / | /
COc1ccc(C2(O)CCN(C(=O)NC3CCCCC3)CC2)cc1 | i | i | -7.8* | i | 36%* | i
SMILES | ANO1 activ | TMEM16A inh | CHT inh | CHT PAM | CHT block conf | HEK293 CHT ctr
CN(C)C(=S)c1ccccc1 | i | i | i | i | / | /
CC(NCc1ccc(S(N)(=O)=O)cc1)C(=O)Nc1cccc(Cl)c1 (stereo not given) | i | i | i | i | / | /
Cn1c(SSc2ccc(-c3cccnc3)n2C)ccc1-c1cccnc1 | i | / | / | / | / | /
Cc1ccc(S(=O)(=O)N2CCN(c3ccccc3)CC2)cc1C(N)=O | i | i | i | i | / | /
CCOC(=O)c1cccc(NC(=O)CCS(=O)(=O)c2cccc3nsnc23)c1 | i | i | -8.3* | i | 36%* | i
COc1ccc(NC(=O)CSc2nccn2Cc2ccccc2)cc1 | i | i | -5.3* | i | 56%* | i
CSCc1ccc(C(=O)N2CCCC(Nc3ccc(F)cc3)C2)o1 (stereo not given) | i | i | -5.2* | i | i | i
FC(F)(F)c1nc2ccccc2nc1N/N=C/c1c(Cl)cccc1Cl | i | i | i | i | / | /
CCOC(=O)C1C(=O)NC(c2ccccc2)=NC1c1cccc(Br)c1 (stereo not given) | i | i | i | i | / | /
CCn1cc(C(=O)NCCCN2CCN(C)CC2)c(=O)c2cc(S(=O)(=O)N3CCc4ccccc4C3)ccc21 | i | i | -9.1* | i | i | i
COc1cc(C(=O)Nc2scc(-c3ccc(C)cc3)c2C(=O)O)cc(OC)c1OC | i | i | -6.6* | i | 56%* | i
COc1ccc(S(=O)(=O)N2CCC(C(=O)N3CCc4ccccc4C3)CC2)cc1 | -12* | i | -5.8* | i | 49%* | i
Cc1cc(/C=N/NC(=O)C(=O)N2CCCC2)c(C)n1-c1cccc(Br)c1 | i | i | -7.4* | i | 58%* | i
COc1ccccc1NS(=O)(=O)c1ccc(C)c(C(=O)NCC(c2ccco2)N2CCCCC2)c1 (stereo not given) | i | i | -16* | i | -4.8%* | i
Nc1ccc(-c2nc3cc([N+](=O)[O-])ccc3o2)cc1 | i | i | i | i | / | /
CCN(Cc1ccncc1)C(=O)c1cc(COc2c(C)cccc2C)on1 | i | i | -5.5* | i | 53%* | i
CN(CCNC(=O)CN1CCN(Cc2ccccc2Cl)C1=O)Cc1ccccc1 | i | i | -6.5* | i | 43%* | i
Nc1nonc1N/N=C\c1ccccc1 | i | i | i | i | / | /
CN(C)c1ccc(O)c2c1CC1CC3C(N(C)C)C(=O)C(C(N)=O)=C(O)[C@@]3(O)C(=O)C1=C2O (stereo not given in full) | i | i | i | i | / | /
COc1ccc(N2C(=O)CC(N(Cc3ccco3)C(=O)CCC(=O)O)C2=O)cc1 (stereo not given) | i | i | -6.4* | i | i | i
Cc1ccc2ncnc(NCCC(=O)O)c2c1 | i | i | i | i | / | /

Source: PubChem BioAssay (Johns Hopkins Ion Channel Center)
